This assay can be described thus: Biochemical counterscreen for C difficile toxins, absence of UDPG, inhibitor dose response (AID 720650). The settings on record: series mostly up to 19.5 µM. (In general: A counterscreen serves to expose hits that act by an unwanted route or on another target.)

SMILES strings stand for the structures. Unmarked numbers belong to inactive results. Active and inactive are the calls of the source. How the calls were made is not given here. Bounds are passed on as bounds.

For the molecule `Cn1c(SCc2nnc(-c3ccccc3)o2)nc2ccccc21`, the AC50 (in general, the midpoint of the concentration-response curve, whichever way the signal moves) is “inactive”. As for `Oc1ccc(CCc2ccccn2)cc1`, the figure is 11.6 µM (active); as for `CCOc1ccccc1-n1c(C)nc2cc(C(=O)O)ccc21`, “inactive”. Consider `Cc1ccnc(N2C(=O)c3ccccc3C2=O)c1`, for which the AC50 result is “inactive”. Regarding `O=C(CSc1ccc2nnc(-c3ccc(F)cc3)n2n1)N1CCOCC1`, the AC50 entry was “inactive”. As for `O=C(NC(=S)Nc1ccc(N2CCOCC2)cc1)c1ccccc1`, the entry is “inactive”. Next, `Oc1ccc(/C=N/N2CCN(Cc3ccccc3)CC2)cc1`: > 39 µM. As for `COc1ccc(-c2ccc3c(c2)[C@H]2[C@H](CCN2C(=O)CN2CCOCC2)[C@@H](CO)N3)cc1`, the figure is 11 µM (active).

For the molecule `O=P1(Oc2ccccc2)OCCCS1` (configuration not stated), the AC50 entry is “inactive”.

Turning to `CC(=O)Nc1cccc(NC(=O)c2ccc(Br)cc2)c1`, the AC50 entry was “inactive”.

With `CC(C)OC(=O)c1cccc(C(=O)O)n1`, the AC50 result was “inactive”. As for `Cc1ccc(CSc2nc3nc(C)cc(C)c3c(=O)[nH]2)cc1`, the entry is “inactive”; as for `S=c1nc(-c2ccc(Cl)cc2)[nH][nH]1`, 3.22 µM (active). With `O=C(C[C@@H]1C[C@H]2c3cc(NC(=O)c4ccc5c(c4)OCO5)ccc3O[C@H]2[C@H](CO)O1)NCc1cccc(F)c1`, the AC50 result was “inactive”.

With `Cc1cc(C(=O)CSc2nc(N)cc(=O)[nH]2)c(C)n1CC1CCCO1` (configuration not stated), the AC50 entry was “inactive”. Consider `CCOc1ccc(S(=O)(=O)NCCC(=O)NCc2ccccn2)cc1`, for which the AC50 entry is “inactive”.

Regarding `Cc1cc(C)cc(N=C2NC(=O)CS2)c1`, the AC50 entry was “inactive”.

As for `Oc1ccc(NC(=S)Nc2ccccc2)cc1`, the AC50 is 18.6 µM (active). Next, `CNC(=O)C[C@@H]1CC[C@@H]2[C@H](COc3ccc(NS(=O)(=O)c4ccccc4C)cc3C(=O)N2C)O1`: “inactive”; `COc1cccc2cc(/C(C)=N/NC(=O)c3ccco3)oc12`: “inactive”; `Oc1ccc(/C=N/N2CCN(c3ccccn3)CC2)cc1`: 15 µM (active). Next, `CNC(=O)N(O)C1N(/N=C/c2ccc(SC)cc2)C(=S)SC1(C)C` (configuration not stated): > 39 µM; `Oc1ccc(-c2cn3ccccc3n2)cc1`: 4.42 µM (active). As for `Cc1ccc(S(=O)(=O)Oc2ccc(/C=N/NC(=O)c3nn(C)cc3[N+](=O)[O-])cc2)cc1`, the entry is “inactive”; as for `COc1ccc(C2=NS(=O)(=O)N(C)C(C(=O)N(C)Cc3ccccc3)=C2)cc1`, “inactive”; as for `O=C(Cc1ccccc1)NNC(=S)NC(=O)c1cccnc1`, > 39 µM. For `COc1ccc(C2=NS(=O)(=O)N(C)C(C(=O)N3CCN(C)CC3)=C2)cc1`, the AC50 entry is “inactive”. As for `CC1=NCCc2c1[nH]c1cc(O)ccc21`, the figure is 21.9 µM (active).

Regarding `COc1ccc(CNC(=O)C2=CC(c3ccc(C)cc3)=NS(=O)(=O)N2C)cc1`, the AC50 entry was “inactive”.

Take `Cc1ccc(/C=N/NC(=O)c2cccc(S(=O)(=O)Nc3ccccc3Cl)c2)o1`: the AC50 entry was “inactive”. Next, `CCCSc1nc2c([nH]1)c(=O)n(C)c(=S)n2C`: “inactive”; `COc1ccc(C2=NS(=O)(=O)N(C)C(C(=O)NC(C)c3ccccc3)=C2)cc1` (configuration not stated): “inactive”; `CCn1c(C)nc2cc(C(=O)N/N=C/c3ccc(O)cc3)ccc21`: 15.1 µM (active). As for `COCC(=O)N1CC[C@@H]2[C@H]1c1cc(-c3ccccc3)ccc1N(C)[C@H]2CO`, the figure is 6.54 µM (active); as for `CC(C)Cc1[nH]c(=O)c(C#N)c2c1CCC2`, “inactive”.

On to `Cc1noc(C)c1NC(=O)N(C)C[C@@H]1Oc2ccc(NC(=O)C3CCCCC3)cc2C(=O)N([C@@H](C)CO)C[C@H]1C`, for which the AC50 result is “inactive”. As for `COc1ccc(C=C2CCC3C(=O)CCCC3(C)C2=O)cc1` (configuration not stated), the entry is “inactive”; as for `CCOC(CCNC(=O)c1cn(CCOC)c(=O)c2c1c1ccccc1n2C)OCC`, “inactive”.

Regarding `Oc1ccc2c(ccc3[nH]cnc32)c1`, the AC50 is 20.8 µM (active).

For `COc1cc(/C=C(/NC(=O)c2ccccc2)C(=O)Nc2ccc(O)cc2)c([N+](=O)[O-])cc1OC`, the AC50 is 13.9 µM (active). For the molecule `COc1cccc(C(=O)Nc2ccc3c(c2)C(=O)N(C)[C@@H]2CC[C@H](CC(=O)NCCCN4CCOCC4)O[C@@H]2CO3)c1`, the AC50 result is “inactive”. Consider `CC(=O)Nc1ccc(S(=O)(=O)N2CCCC(C(=O)O)C2)cc1` (configuration not stated), for which the AC50 result is “inactive”. Next, `O=C(O)C1C(=O)NCC1c1ccccc1` (configuration not stated): “inactive”. `O=C(OCn1nnc2ccccc2c1=O)c1cc2ccccc2o1`: the AC50 result was “inactive”. On to `O=C(CCC(=O)N1CCSc2ccccc21)Nc1cccc(F)c1`, for which the AC50 result was “inactive”.

For `CCOC(=O)c1ccc2ncc(-c3ccccc3)nc2c1`, the AC50 entry is “inactive”.

With `O=C(COc1ccc(/C=N/NC(=O)c2ccc(O)cc2)cc1)Nc1cccc([N+](=O)[O-])c1`, the AC50 result was “inactive”.

For the origin of these results see PubChem BioAssay AID720650 (Broad Institute, 2013).
